Test results reported in PubChem BioAssay (NCI).
The panel holds about 83,000 compounds, 20% with a hit somewhere; the sample as a whole holds those more often.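 Each cell line was grown in a 96-well plate and treated with one concentration of compound for 48 hours. Values below 10 were considered active.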 Calls of active or inactive are those of the source.

How the values were obtained:
Test in all cases: NCI-60 one-dose screen, 48 h (100 = growth as untreated, 0 = no growth, -100 = all killed)
Conditions in all cases: 10 µM
K-562 leukemia = tested on: K-562 leukemia
MALME-3M melanoma = tested on: MALME-3M melanoma
MDA-MB-231 breast = tested on: MDA-MB-231 breast
SF-268 CNS = tested on: SF-268 CNS
SF-295 CNS = tested on: SF-295 CNS
SF-539 CNS = tested on: SF-539 CNS
UACC-257 melanoma = tested on: UACC-257 melanoma
M14 melanoma = tested on: M14 melanoma
HCT-15 colon = tested on: HCT-15 colon
RXF 393 renal = tested on: RXF 393 renal

Measured: growth

COC(=O)c1ccc(=O)oc1
inactive: K-562 leukemia 86.8% | MALME-3M melanoma 101% | MDA-MB-231 breast 98.1% | SF-268 CNS 104% | SF-295 CNS 102% | SF-539 CNS 95.8% | UACC-257 melanoma 100% | M14 melanoma 101% | HCT-15 colon 97.8%

COc1cc(/C(=C2/O[C@@H]([C@H]3COC(C)(C)O3)[C@H]3OC(C)(C)O[C@@H]23)c2ccc3ccccc3c2)cc(OC)c1OC
active: MALME-3M melanoma -25.4% | SF-268 CNS -16.9%
inactive: K-562 leukemia 28.1% | MDA-MB-231 breast 13.6% | SF-295 CNS 46.6% | SF-539 CNS 26.4% | UACC-257 melanoma 45.9% | M14 melanoma 62.8% | HCT-15 colon 59.7%

Cc1cs/c(=N\NC(=O)c2cc(-c3cc4ccccc4o3)nn2-c2ccccc2)n1-c1ccccc1
inactive: K-562 leukemia 94.2% | MALME-3M melanoma 99.5% | MDA-MB-231 breast 84% | SF-268 CNS 92.5% | SF-295 CNS 85% | SF-539 CNS 106% | M14 melanoma 95.8% | HCT-15 colon 96.6%

COc1cc(/C=C2\Oc3cc(OCC(=O)c4ccccc4)ccc3C2=O)cc(OC)c1OC
inactive: K-562 leukemia 105% | MALME-3M melanoma 114% | MDA-MB-231 breast 95.6% | SF-268 CNS 105% | SF-295 CNS 91.5% | SF-539 CNS 121% | UACC-257 melanoma 132% | M14 melanoma 125% | HCT-15 colon 103%

N=c1nc(N)ncn1-c1ccccc1
inactive: K-562 leukemia 93.5% | MALME-3M melanoma 110% | MDA-MB-231 breast 96.1% | SF-268 CNS 108% | SF-295 CNS 97.8% | SF-539 CNS 96.4% | UACC-257 melanoma 97.1% | M14 melanoma 106% | HCT-15 colon 99.1%

O=C(CC(C(=O)c1ccccc1)N1CCOCC1)c1ccccc1 (configuration not stated)
inactive: K-562 leukemia 40.5% | MALME-3M melanoma 101% | MDA-MB-231 breast 92.7% | SF-268 CNS 97.6% | SF-295 CNS 92.9% | SF-539 CNS 96.7% | UACC-257 melanoma 93.8% | M14 melanoma 101% | HCT-15 colon 85%

COc1ccc2c(c1)[n+]([O-])c(C#N)c(NC(=O)c1ccco1)[n+]2[O-]
inactive: K-562 leukemia 92.8% | MALME-3M melanoma 103% | MDA-MB-231 breast 92.3% | SF-268 CNS 107% | SF-295 CNS 99.9% | SF-539 CNS 107% | M14 melanoma 104% | HCT-15 colon 99%

CCN(CC)CCCC(C)Nc1nc(-c2ccc(OC)cc2)nc2cc(Cl)ccc12 (configuration not stated)
active: M14 melanoma -29%
inactive: K-562 leukemia 44.3% | MALME-3M melanoma 79.2% | MDA-MB-231 breast 28.9% | SF-268 CNS 60.1% | SF-295 CNS 89.7% | SF-539 CNS 62% | UACC-257 melanoma 46% | HCT-15 colon 49.9%

CCN(CC)CCC(CNc1c(C)cnc2cc(Cl)ccc12)c1ccc(Cl)cc1 (configuration not stated)
inactive: MDA-MB-231 breast 27.3% | SF-268 CNS 67.5% | SF-295 CNS 51.4% | HCT-15 colon 35%
active: K-562 leukemia 7.15% | MALME-3M melanoma -57.9% | SF-539 CNS -52.3% | UACC-257 melanoma -58.3% | M14 melanoma -67.3%

O=C(Nc1ccncc1)C(=O)c1cn(S(=O)(=O)c2cc(Cl)cc(Cl)c2)c2ccccc12
inactive: K-562 leukemia 28.5% | MDA-MB-231 breast 63.6% | RXF 393 renal 75% | SF-268 CNS 94.3% | SF-295 CNS 38.2% | SF-539 CNS 61.7% | UACC-257 melanoma 69.8% | M14 melanoma 71.5% | HCT-15 colon 69.5%

Cn1c(C(N)=O)cc2c1-c1nc(Nc3ccccc3)ncc1CCC2
active: RXF 393 renal 3.67%
inactive: K-562 leukemia 49.8% | MDA-MB-231 breast 38.1% | SF-268 CNS 47.8% | SF-295 CNS 60.6% | SF-539 CNS 35.5% | UACC-257 melanoma 74.3% | M14 melanoma 45.5% | HCT-15 colon 34.6%

COc1ccc2c(c1)N(CCO)C1=C(C(=O)OC1)C2c1ccccc1 (configuration not stated)
active: RXF 393 renal 2.16% | SF-295 CNS -11.6% | SF-539 CNS 2.74% | M14 melanoma 7.89%
inactive: K-562 leukemia 16.3% | MDA-MB-231 breast 63.4% | SF-268 CNS 51.2% | UACC-257 melanoma 55% | HCT-15 colon 22.4%

NC1(C(=O)O)CSSC1
inactive: K-562 leukemia 43.3% | MDA-MB-231 breast 124% | RXF 393 renal 74% | SF-268 CNS 101% | SF-295 CNS 33.6% | SF-539 CNS 97% | UACC-257 melanoma 48.5%
active: M14 melanoma 9.39%

COc1cc(/C=C2\CCCC3=C2N=C2SC=NN2C3c2cc(OC)c(OC)c(OC)c2)cc(OC)c1OC (configuration not stated)
inactive: RXF 393 renal 21.7% | SF-268 CNS 22.9% | SF-295 CNS 21.4% | UACC-257 melanoma 34.3%
active: K-562 leukemia 8.28% | MDA-MB-231 breast 2.06% | SF-539 CNS 5.9% | M14 melanoma 9.84% | HCT-15 colon 6.59%

COc1ccc2c(c1)sc1nc(-c3ccccc3)c(-c3ccc(O)c(OC)c3)n12
inactive: K-562 leukemia 30.7% | MDA-MB-231 breast 90.7% | RXF 393 renal 104% | SF-268 CNS 88.7% | SF-295 CNS 81.2% | SF-539 CNS 86.9% | UACC-257 melanoma 83.8% | M14 melanoma 38.1%

O=C1OCC2=C1C(c1cccc(Cl)c1)c1cc3c(cc1N2CCO)CCC3 (configuration not stated)
active: MDA-MB-231 breast -19.3% | SF-295 CNS -18.8% | SF-539 CNS -5.32% | M14 melanoma 8.51% | HCT-15 colon 9.71%
inactive: K-562 leukemia 16.7% | RXF 393 renal 34.3% | SF-268 CNS 13.9% | UACC-257 melanoma 46%

COc1ccc2c(c1)C(=O)c1c-2c(OCCN(C)C)nc2ccccc12
inactive: K-562 leukemia 10.2% | MDA-MB-231 breast 67.8% | RXF 393 renal 49% | SF-268 CNS 26.6% | SF-295 CNS 18% | SF-539 CNS 45.9% | UACC-257 melanoma 36.2% | M14 melanoma 30% | HCT-15 colon 20.5%

COc1cc2c(cc1OC)N(CCO)C1=C(C(=O)OC1)C2c1ccc(Cl)c(Cl)c1 (configuration not stated)
inactive: K-562 leukemia 88.7% | MDA-MB-231 breast 96.8% | RXF 393 renal 97.8% | SF-268 CNS 100% | SF-295 CNS 103% | SF-539 CNS 99.3% | UACC-257 melanoma 103% | M14 melanoma 112% | HCT-15 colon 98.2%

COc1cc2c(cc1OCCCCCCN1CCN(CC(=O)Nc3ccc(Cl)cc3C(=O)c3ccccc3Cl)CC1)N=CC1CCCN1C2=O (configuration not stated)
active: K-562 leukemia -62.3% | MALME-3M melanoma -92.3% | MDA-MB-231 breast -100% | SF-268 CNS -61% | SF-295 CNS -94.9% | SF-539 CNS -95.2% | M14 melanoma -67.4% | HCT-15 colon -100%

CC[C@H]1CCC/C=C/[C@@H]2C[C@H](O)C[C@H]2[C@H](O)/C=C/C(=O)O1
active: MDA-MB-231 breast -88.4% | RXF 393 renal -29.2% | SF-268 CNS 8% | SF-295 CNS -1.83% | UACC-257 melanoma -13.6% | M14 melanoma 2.47% | HCT-15 colon 8.78%
inactive: K-562 leukemia 10.3% | SF-539 CNS 30.9%

COc1cc(CNc2ccccc2C(=O)N2CCN(C(=O)c3cc(-c4cc(OC)c(OC)c(OC)c4)n4nc(-c5ccccc5)cc4n3)CC2)cc(OC)c1OC
active: SF-295 CNS 0.214%
inactive: K-562 leukemia 22.8% | MDA-MB-231 breast 67.8% | RXF 393 renal 35.5% | SF-268 CNS 65% | SF-539 CNS 49.4% | UACC-257 melanoma 37.5% | M14 melanoma 33% | HCT-15 colon 42.8%

N=C1c2nc3n(c2C(=O)c2nc4n(c21)CCCC4)CCCC3
active: SF-295 CNS -85.7% | SF-539 CNS -21.7% | UACC-257 melanoma -6.6% | M14 melanoma -95.6% | HCT-15 colon 6.18%
inactive: K-562 leukemia 81.4% | MDA-MB-231 breast 82.6% | RXF 393 renal 94.8% | SF-268 CNS 71.3%

FC(F)(F)c1ccc2nc(-c3nc(-c4ccccc4)n4ccccc34)[nH]c2c1
inactive: K-562 leukemia 82.7% | MDA-MB-231 breast 22.1% | RXF 393 renal 94.4% | SF-268 CNS 49.1% | SF-295 CNS 104% | SF-539 CNS 35.1% | UACC-257 melanoma 81.7% | M14 melanoma 96% | HCT-15 colon 60.4%

ClC(Cl)(Cl)c1nc2nccnc2[nH]1
inactive: K-562 leukemia 101% | MALME-3M melanoma 102% | RXF 393 renal 111% | SF-268 CNS 113% | SF-295 CNS 78.9% | SF-539 CNS 99.6% | UACC-257 melanoma 108% | M14 melanoma 103% | HCT-15 colon 103%

COc1cc(-c2cc(C(=O)N3CCN(C(=O)c4ccccc4NCc4cccs4)CC3)nc3cc(-c4ccccc4)nn23)cc(OC)c1OC
inactive: K-562 leukemia 31.4% | MDA-MB-231 breast 90.1% | RXF 393 renal 62.3% | SF-268 CNS 90.8% | SF-295 CNS 105% | SF-539 CNS 98.5% | UACC-257 melanoma 76.4% | M14 melanoma 70.9% | HCT-15 colon 55.4%

O=[N+]([O-])c1cccc(N=Cc2ccc3c(c2)OCO3)c1
inactive: K-562 leukemia 100% | MDA-MB-231 breast 130% | RXF 393 renal 118% | SF-268 CNS 114% | SF-295 CNS 102% | SF-539 CNS 115% | UACC-257 melanoma 102% | M14 melanoma 97.7%

COc1ccc2c(c1)N(CCO)C1=C(C(=O)OC1)C2c1cc(OC)c(OC)c(OC)c1 (configuration not stated)
inactive: K-562 leukemia 15% | RXF 393 renal 55.5% | SF-268 CNS 23.9% | UACC-257 melanoma 47.4% | M14 melanoma 11.2%
active: MDA-MB-231 breast -24.4% | SF-295 CNS -20.6% | SF-539 CNS -6.38% | HCT-15 colon 5.29%

COC(=O)c1c(-c2ccccc2)csc1NC(=O)c1c(-c2ccccc2)noc1C
inactive: K-562 leukemia 18.5% | MDA-MB-231 breast 59.2% | RXF 393 renal 38.8% | SF-268 CNS 36.5% | SF-295 CNS 43.8% | SF-539 CNS 33.2% | UACC-257 melanoma 45.5% | M14 melanoma 52.3% | HCT-15 colon 14.5%

c1ccc2c(c1)oc1c3cccnc3ccc21
inactive: K-562 leukemia 95.8% | MDA-MB-231 breast 87.7% | RXF 393 renal 94.4% | SF-268 CNS 98.3% | SF-295 CNS 105% | SF-539 CNS 88.1% | UACC-257 melanoma 101% | M14 melanoma 100%

Cc1ccc(-c2nc(/C=C3/C(=O)N(C)c4ccc(F)cc43)c3ccccn23)cc1
inactive: K-562 leukemia 107% | MDA-MB-231 breast 76.5% | RXF 393 renal 97.9% | SF-268 CNS 92.1% | SF-295 CNS 71.3% | SF-539 CNS 94.6% | UACC-257 melanoma 106% | M14 melanoma 99.5%
